Inconclusive results are not listed. The source made the active and inactive calls. The call rests on the fitted dose curve; in most records, active means well fitted inhibition curve with a large enough effect; inconclusive means small, poorly fitted or top-dose-only effect; inactive means no such curve, though single readings can be large or run the other way.
Potency means the concentration at half of the fitted maximal effect.

The experiment can be described thus: Acumen qHTS Assay for Inhibitors of the mTORC1 Signaling Pathway in MEF (Tsc2-/-, p53-/-) Cells: Hit Validation.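 Further: phospho-rpS6 Ser235/236 immunofluorescence normalized to propidium iodide cell count; nearly all actives have a fitted effect of over 65% in size.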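 On activity change, negative = inhibition: cells exposed to compound for 24 hours; plate controls were DMSO for no effect and 7.5 nM rapamycin control for full effect.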 Particulars: Acumen imaging; activity change, negative = inhibition: at 37.3 µM (top of the series). (qHTS replaces the single test concentration by a dilution series.)
Regarding `COc1cc(C(=O)CC2(O)C(=O)N(Cc3ccccc3Cl)c3ccccc32)cc(OC)c1OC` (configuration not stated), the activity change, negative = inhibition was -2.03%. Same read-out and setting: the figure for `CCC(C)n1c(SCc2c(F)cccc2Cl)nc2ccsc2c1=O` (configuration not stated) is -45.2%; for `CCc1ccc(CN(Cc2ccco2)C(=O)c2cc(-c3ccc(C)c(F)c3)on2)cc1` it is -10.4%; for `COc1ccc(N(C)C(=O)c2cc(S(=O)(=O)N3CCc4ccccc43)cn2C)c(OC)c1` it is 18.7%. `COc1cc(Cl)c(C)cc1Nc1c2c(nc3ccccc13)CCC2`: the Potency is 0.927 µM (active). As to `c1ccc(N2CCN(c3ncnc4[nH]ncc34)CC2)cc1`, the activity change, negative = inhibition worked out at 6.17%. For the compound `CCOC(=O)c1c(C)[nH]c(CCC(=O)NCCCN2CCN(c3cc(C)ccc3C)CC2)c1C`, the Potency was 16.5 µM (active).

In the case of `Cc1ccc(-c2csc(-c3cc4c([nH]c3=O)CC(c3ccccc3)CC4=O)n2)cc1` (configuration not stated), the Potency was 0.927 µM (active). With `CCOc1ccccc1NC(=O)N(Cc1ccc(F)cc1)C1CCN(CC)CC1`, the activity change, negative = inhibition is -15.8%. `CCC1=Nc2cc(C(=O)NC3CCC(C)CC3)ccc2Sc2ccc(C)cc21` (configuration not stated): the Potency was 1.47 µM (active). In the case of `CCOc1ccc(CC(=O)NC2CC(=O)N(c3ccc4c(c3)OCCO4)C2)cc1` (configuration not stated), the activity change, negative = inhibition is -2.04%.

On to `CCS(=O)(=O)c1ncc(Cl)c(C(=O)NCc2ccccc2)n1`, for which the Potency was 6.56 µM (active). For `COc1ccc(C2Sc3ccccc3NC3=C2C(=O)c2ccccc23)c(OC)c1OC` (configuration not stated), the activity change, negative = inhibition was -65.9%. As to `Cc1ccc(NC(=O)c2nc(S(=O)(=O)Cc3ccc(F)cc3)ncc2Cl)cc1C`, the Potency is 11.7 µM (active). In the case of `COc1cc2c(cc1OC)n(CC(=O)c1ccc(F)cc1)c(=O)n1nc(CCn3nc(C)cc3C)nc21`, the activity change, negative = inhibition is -5.74%. As for `CCOC(=O)c1c(NC(=O)c2cc(CC)on2)sc(C(C)=O)c1C`, the activity change, negative = inhibition came to 12%. On the same count and under the same terms, the figure for `COc1ccc(CNC(=O)c2cc(-c3ccc(OC)c(OC)c3)nc3n[nH]c(-c4ccc(C)cc4)c23)cc1` is -124%. For `O=C(Nc1ccc(F)c(Cl)c1)c1cc(S(=O)(=O)N2CCCc3ccccc32)ccc1F`, the activity change, negative = inhibition is -51.1%.

Turning to `COC(=O)c1ccccc1NC(=O)Cn1c(=O)n(-c2ccc(C)cc2)c(=O)c2ccccc21`, the Potency is 5.85 µM (active). With `COc1ccc(C2CC(=O)c3c([nH]c(C(=O)OC4CCCCCC4)c3C)C2)cc1OC` (configuration not stated), the activity change, negative = inhibition amounted to 8.05%. Turning to `NC(=O)c1ccc(-c2nc(-c3ccc4c(c3)OCO4)c(-c3ccccn3)[nH]2)cc1`, the activity change, negative = inhibition was -5.7%. For `COc1ccc(C(=O)N2CCN(C(=O)COc3ccc(Br)cc3)CC2)cc1OC`, the activity change, negative = inhibition was -17.7%. Still for that read-out and setting: the figure for `CCn1c(CC2C(=O)N(C)c3ccc(Br)cc32)nc2ccccc2c1=O` (configuration not stated) is -27%. Still for that read-out and setting: the figure for `CCOc1ccc(Nc2nc(-c3cccc(Cl)c3)c3c(n2)-c2ccccc2OC3)cc1` is 6.48%.

On to `COc1ccc(OC)c(NC(=O)c2nnn(CC(=O)Nc3ccc(C(C)C)cc3)c2N)c1`, for which the activity change, negative = inhibition was -27.6%. The same measure, in the same setting: the figure for `CCc1ccc(NC(=O)C2CCCN(S(=O)(=O)c3c(C)noc3/C=C/N(C)C)C2)cc1` (configuration not stated) is -73.7%; for `CC(C)c1nnc(NC(=O)c2nc(S(=O)(=O)Cc3ccccc3)ncc2Cl)s1` it is -86.2%. For `CCOc1cc(-c2nnc(SCC(=O)NCc3ccccc3)nc2-c2ccc(OC)c(OCC)c2)ccc1OC`, the Potency was 2.07 µM (active). Turning to `CCc1ccc(S(=O)(=O)c2nnn(-c3ccc(F)cc3)c2N)cc1`, the activity change, negative = inhibition is -3.55%. Still for that read-out and setting: the value for `COc1ccc(C)cc1NC(=O)CCNS(=O)(=O)c1cccc2nonc12` was 5.15%. With `CC(C)S(=O)(=O)c1oc(-c2cccs2)nc1S(=O)(=O)c1ccc(F)cc1`, the Potency was 0.736 µM (active). Still for that read-out and setting: the figure for `CCC(C)S(=O)(=O)c1oc(-c2ccc(F)cc2)nc1S(=O)(=O)c1ccc(F)cc1` (configuration not stated) is 1.31 µM (active). On to `CCc1ccc(S(=O)(=O)N(C(=O)Oc2ccccc2)c2ccc3oc(C)c(C(=O)OC)c3c2)cc1`, for which the activity change, negative = inhibition is -70.3%. Same read-out and setting: the value for `COc1cc(CNc2ccc3c(c2)ncn3C(C)C)cc(OC)c1OC` was -25.9%. On to `Cc1cccc(NC(=O)Cn2cc(C(=O)C3CCCCC3)c3ccccc32)c1C`, for which the Potency was 1.04 µM (active). As for `Cc1ccc([C@H]2Nc3ccc(S(=O)(=O)Nc4cccc(Cl)c4C)cc3[C@H]3C=CC[C@H]32)cc1`, the activity change, negative = inhibition was determined as 8.84%. Still for that read-out and setting: the figure for `CCOc1ccccc1NC(=O)CSc1cc(=O)n(CC)c2ccccc12` is 1.04%.

For the origin of these results see PubChem BioAssay AID651784 (National Center for Advancing Translational Sciences (NCATS), 2012).
